Most compounds without a hit are left out; they make up all but 2.2% or so of the library.
PLCb3 inh: PLC-beta3 (human) inhibition, primary screen | inhibition, % at 12.2 µM | Purified PLC-beta3, fluorogenic substrate, fluorescence | 370,000 compounds, 0.18% hits; in the data active = inhibition above about 11%;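 also: 0% = median of compound wells on plate and 100% = full blocker control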
Target sequence (Q01970 whole entry, looked up): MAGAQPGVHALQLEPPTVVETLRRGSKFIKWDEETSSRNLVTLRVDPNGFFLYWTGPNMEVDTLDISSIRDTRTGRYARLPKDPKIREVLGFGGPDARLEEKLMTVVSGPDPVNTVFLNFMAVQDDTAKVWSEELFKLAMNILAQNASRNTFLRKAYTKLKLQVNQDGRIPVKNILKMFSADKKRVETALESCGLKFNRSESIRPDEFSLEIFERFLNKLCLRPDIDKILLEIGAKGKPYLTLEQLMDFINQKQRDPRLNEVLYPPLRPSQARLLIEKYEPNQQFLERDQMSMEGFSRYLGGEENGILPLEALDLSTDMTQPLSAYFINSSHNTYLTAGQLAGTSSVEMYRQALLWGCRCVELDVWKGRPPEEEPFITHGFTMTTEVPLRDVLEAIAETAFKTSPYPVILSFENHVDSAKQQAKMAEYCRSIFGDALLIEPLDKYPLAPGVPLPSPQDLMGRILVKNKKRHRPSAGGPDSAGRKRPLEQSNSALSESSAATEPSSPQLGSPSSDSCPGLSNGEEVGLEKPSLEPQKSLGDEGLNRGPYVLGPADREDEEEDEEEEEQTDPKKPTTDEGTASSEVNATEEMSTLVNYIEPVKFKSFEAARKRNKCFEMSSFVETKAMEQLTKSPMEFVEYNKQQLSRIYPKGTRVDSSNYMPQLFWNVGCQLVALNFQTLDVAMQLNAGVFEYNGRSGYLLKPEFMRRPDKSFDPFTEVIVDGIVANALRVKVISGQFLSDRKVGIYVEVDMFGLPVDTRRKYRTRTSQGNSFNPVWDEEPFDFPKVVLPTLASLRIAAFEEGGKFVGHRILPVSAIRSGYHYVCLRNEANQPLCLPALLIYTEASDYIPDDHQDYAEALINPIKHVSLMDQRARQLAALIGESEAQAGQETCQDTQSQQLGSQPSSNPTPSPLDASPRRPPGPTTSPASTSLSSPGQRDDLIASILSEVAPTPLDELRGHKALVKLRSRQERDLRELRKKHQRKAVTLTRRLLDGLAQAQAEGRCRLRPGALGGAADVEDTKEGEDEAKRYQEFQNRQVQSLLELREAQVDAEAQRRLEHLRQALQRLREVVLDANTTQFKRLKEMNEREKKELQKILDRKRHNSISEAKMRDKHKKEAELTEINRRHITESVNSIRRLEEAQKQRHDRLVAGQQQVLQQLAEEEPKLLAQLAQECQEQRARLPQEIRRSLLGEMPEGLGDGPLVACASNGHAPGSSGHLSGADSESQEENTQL
FAS-TE inh: inhibitors of human fatty acid synthase thioesterase domain | P49327 | recombinant FAS-TE, OMFH fluorogenic substrate, fluorescence endpoint | inhibition, % at 15 µM | 360,000 compounds, 0.67% hits;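 active = compounds whose normalised, plate-corrected inhibition of enzyme fluorescence in the single-dose primary screen is 50% or more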;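 also: 0% = DMSO with enzyme and 100% = substrate without enzyme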
PLCg1 inh: PLC-gamma1 (human) inhibition, primary screen; purified PLC-gamma1, fluorogenic substrate, fluorescence; inhibition, % at 12.2 µM; 370,000 compounds, 0.84% hits; in the data active = inhibition above about 9.5%
H9c2 protect: modulators protecting cardiomyocytes from myocardial damage; H9c2 cardiomyocytes, H2O2 injury protection, ATPLite, 2 h; protection from H2O2 cell death, % at 20 µM; 360,000 compounds, 0.63% hits; AID 588492;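 active = compounds giving at least 50% protection of heart cells from peroxide-induced death in the single-dose screen, raw or plate-pattern-corrected value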;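 also: 0% = DMSO wells with peroxide and 100% = DMSO wells without peroxide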
FAS-TE inh conf: FAS thioesterase (human) inhibition, confirmation; inhibition, % at 15 µM; 2,300 compounds, 45% hits; recombinant FAS-TE, OMFH fluorogenic substrate, fluorescence; AID 624325; shares compounds with FAS-TE inh;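 active = compounds inhibiting the enzyme by at least 50% at 15 µM in any one of the replicates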;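 also: 0% = enzyme with DMSO only and 100% = wells lacking enzyme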
Numbers without * were called inactive; i = inactive; x = not tested or not shown.

SMILES | PLCb3 inh | FAS-TE inh | PLCg1 inh | H9c2 protect | FAS-TE inh conf
Cc1ccc(Oc2nnc(-c3ccccc3)cc2C#N)cc1 | 2.4 | 2.5 | 3.3 | -6.5 | x
C#CCNC(=O)C[C@@H]1C[C@@]2(C(=O)OC)CCCCC=C2N(CCCCCCCC)C1=O | 0.1 | 1.5 | 1.0 | x | x
COC(=O)[C@]12C[C@H](CC(=O)NCC3CCCCC3)C(=O)N(CCc3ccc(OC)c(OC)c3)C1=C[C@H](COCc1ccccc1)O[C@@H]2C | 5.0 | x | 5.0 | x | x
CC(C)CNC(=O)OCc1cn(Cc2cccc(C(F)(F)F)c2)nn1 | 0.2 | x | -2.7 | x | x
Cc1ccc(NC(=O)CCc2ccccc2)cc1S(=O)(=O)N1CCOCC1 | 0.6 | -3.4 | -2.9 | 5.6 | x
CC(=O)Nc1ccc(NC(=O)Nc2ccc3c(c2)N(C)C(=O)CS3)cc1 | -2.3 | -0.7 | -1.4 | 0.9 | x
Cc1ccc(S(=O)(=O)N2[C@H](C(C)C)[C@H]3[C@H]4C(=O)N(c5ccccc5)C(=O)[C@H]4CC(=O)[C@H]3[C@@H]2c2ccccc2)cc1 | 0.4 | 68.3* | 2.4 | -2.6 | 42.0
Cc1c(Cl)cccc1N1C(=O)C(N2C(=O)c3cccc([N+](=O)[O-])c3C2=O)C1c1cccs1 (stereo unspecified) | x | 62.7* | x | -3.6 | 34.5
COc1ccc(C(C(=O)NCc2ccccc2)N(Cc2ccco2)C(=O)c2cnccn2)cc1 (stereo unspecified) | -4.3 | 3.7 | -2.3 | 15.2 | x
COc1cccc(CNC(=O)[C@H]2CCCN2C(=O)[C@H]2CCCN2C(=O)c2ccc(OC(F)(F)F)cc2)c1 | -0.8 | x | 2.2 | x | x
O=c1oc(-c2ccco2)nc2sc3c(c12)CCCC3 | -186.7 | 65.8* | -111.6 | -14.9 | 23.7
COC(=O)C1=C(C)N(C)C(=NCc2cc(OC)c(OC)c(OC)c2)NC1c1cccc(F)c1 (stereo unspecified) | 2.6 | x | 2.5 | x | x
CC(C)Cn1c2c(c(O)c(C(=O)Nc3ncccc3O)c1=O)CCCC2 | -16.4 | -9.9 | -14.5 | 6.2 | x
CCCCn1c(=NC(=O)c2ccco2)c(C(=O)OCC)cc2c(=O)n3ccccc3nc21 | i | 36.0 | -464.1 | 17.4 | x
Cc1c(Cl)ccc2c1NC(=O)[C@]21N[C@@H](Cc2ccccc2)[C@H]2C(=O)N(c3ccc(F)cc3)C(=O)[C@H]21 | 4.0 | 76.3* | 4.2 | 11.9 | 19.8
COCCN(C(=O)Cc1cccs1)C(C(=O)NCc1ccc(OC)cc1)c1ccc(OC)cc1 (stereo unspecified) | -5.3 | 2.5 | -6.4 | 19.4 | x
Cc1coc(NC(=O)CSc2nc(-c3ccncc3)cc(C(F)(F)F)c2C#N)n1 | -7.8 | 55.3* | 5.5 | 29.6 | 36.6*
O=C(NCc1ccc(C(F)(F)F)cc1)C1CC(c2c(Cl)cccc2Cl)=NO1 (stereo unspecified) | 0.2 | 54.9* | 1.2 | -11.0 | 55.4*
O=C1NC(Cc2ccccc2)c2nc3ccccc3c(=O)n2-c2ccc(Cl)cc21 (stereo unspecified) | -0.6 | x | 3.1 | x | x
O=C(CCC1CCN(C(=O)CC2=CCCCC2)CC1)NCc1ccc(F)cc1 | -11.9 | -7.5 | -10.1 | 3.1 | x
COc1cc(C(=O)NC(=S)Nc2ccccc2[N+](=O)[O-])cc(OC)c1OC | 2.9 | 64.9* | 4.7 | -4.3 | 24.6
CCCCN(C)c1nc(C)nc2c1nnn2Cc1ccccc1 | -0.1 | x | -4.6 | x | x
COc1ccc(C(=O)C(C)N(C(=O)c2ccc(Cl)cc2Cl)N2C(=O)C3C4C=CC(C4)C3C2=O)cc1 (stereo unspecified) | 5.1 | 60.1* | 8.3 | 3.6 | 9.0
O=C(NCc1ccccn1)c1[nH]c(C(F)(F)F)nc1-c1ccccc1 | -1.7 | -4.6 | -2.0 | 6.2 | x
O=C(Cn1nnc(-c2ccccc2)n1)Nc1ccccc1N1CCOCC1 | 2.1 | -3.5 | 3.3 | -6.1 | x
SMILES | PLCb3 inh | FAS-TE inh | PLCg1 inh | H9c2 protect | FAS-TE inh conf
O=C(Nn1c(C2CCCCC2)nc2ccccc2c1=O)c1ccc([N+](=O)[O-])cc1Cl | 0.2 | 61.5* | 0.4 | -2.7 | 43.0*
O=C1NC(Cc2ccccc2)c2nc3ccccc3c(=O)n2-c2cc3ccccc3cc21 (stereo unspecified) | 2.6 | 69.8* | -2.5 | 11.1 | -1.9
Cc1ccc(-n2[nH]c(C)c(/C=N/Nc3ccc([N+](=O)[O-])cc3[N+](=O)[O-])c2=O)cc1 | -0.5 | 55.1* | -0.4 | -24.5 | 54.6*
CCCC(C)C(=O)Nc1cc([N+](=O)[O-])ccc1Cl (stereo unspecified) | -2.2 | 51.9* | 0.4 | 0.2 | 64.4*
O=C(c1cc2cc([N+](=O)[O-])ccc2oc1=O)N1CCN(C2CCCCC2)CC1 | -0.4 | 61.1* | -1.2 | -1.6 | 47.2*
CC(C)(C)c1cc(CCC(=O)NCC2CCCO2)cc(C(C)(C)C)c1O (stereo unspecified) | -2.4 | 1.0 | 3.1 | -0.5 | x
O=C(NCCCc1ccccc1)c1ccc([N+](=O)[O-])cc1Cl | -4.7 | 83.7* | -0.1 | -3.0 | 87.6*
